Measurements from PubChem BioAssay AID624296 (National Center for Advancing Translational Sciences (NCATS), 2012).
The whole screen tested about 350,000 compounds, of which about 9,900 (2.8%) were called active. Inconclusive results (about 15%) are left out. For the sample, actives were picked, then their nearest neighbours and some compounds at random. A number with no mark means an inactive call. Calls follow the shape of the dose curve; as a rule, active = well fitted activation curve with a large enough effect; inconclusive = small, poorly fitted or top-dose-only effect; inactive = no such curve, though single readings can be large or run the other way.

Test: A quantitative high throughput screen for small molecules that induce DNA re-replication in MCF 10a normal breast cells. Also: nearly all actives have a fitted effect of over 50% in size. As to activity, positive = re-replication: % of control where 0% means no effect.
Conditions: MCF 10A DNA re-replication, Hoechst nuclear intensity, 48 h; series mostly up to 46.1 µM; activity, positive = re-replication: at the top concentration
Potency is read from the fitted curve at half-maximal effect.

Row | Structure (SMILES) | activity, positive = re-replication | Potency
1 | COc1cccc(C=CC(=O)C=CC=Cc2ccccc2)c1 |  | 16.4 µM (active)
2 | Cc1cc2c(cc1C)NC1(C[C@H]3CCC(=O)N4CC[C@@H](C1)[C@@H]34)C(=NC(C)(C)CC(C)(C)C)N2 (stereo not given in full) | -13.3% | 
3 | Cc1onc(-c2ccccc2Cl)c1C(=O)OCC(=O)c1ccccc1 |  | 16.4 µM (active)
4 | COc1ccc(NC(=O)Nc2cccc3cccnc23)cc1 | 0.777% | 
5 | CC(=O)c1c(N2CCOCC2)nc(=S)n(-c2cc(C)ccc2C)c1C |  | 1.3 µM (active)
6 | O=C(Nc1nnc(SCc2ccc(Cl)cc2Cl)s1)C1COc2ccccc2O1 (stereo not given) |  | 18.4 µM (active)
7 | CC(=O)NC1=NN(C(C)=O)C(C)(CCS(=O)(=O)c2ccc(Cl)c(Cl)c2)S1 (stereo not given) | -0.888% | 
8 | CC(C)(C)OC(=O)C[C@@H]1C/C=C\C[C@H](CC(=O)N[C@@H](CO)Cc2ccccc2)C(=O)N[C@H](Cc2ccccc2)COC1=O | 2.81% | 
9 | O=C(c1c(F)cccc1Cl)N1CCN(S(=O)(=O)c2ccc3c(c2)OCCCO3)CC1 | -3.92% | 
10 | COc1cc(N)c(Cl)cc1C(=O)OCC(=O)c1ccc2c(c1)NC(=O)CO2 | 8.09% | 
11 | COc1ccccc1/C=N/Nc1nc(C)c(C(C)=O)s1 | 5.97% | 
12 | COc1ccc(NC(=O)C(=O)NCC(=O)Nc2cccc(C(F)(F)F)c2)cc1 | -3.28% | 
13 | CCN1C[C@@H]2[C@@H]3C(=O)N(Cc4ccccc4)C(=O)[C@@H]3[C@](C)(C1=O)N2C(=O)c1ccc(C(C)(C)C)cc1 | -21.6% | 
14 | O=C(Nc1ccc(S(=O)(=O)N2CCOCC2)cc1)C1CCN(S(=O)(=O)c2ccc(Cl)cc2)CC1 | -0.304% | 
15 | O=C(Nc1nnc(-c2ccccc2)o1)c1cc(-c2cccs2)nc2ccccc12 |  | 2.06 µM (active)
16 | CC[C@]12c3[nH]c4ccc(Cl)cc4c3CCN1C(=O)[C@@H](CC(=O)NCCN1CCOCC1)C[C@@H]2C(=O)N1CCN(C(=O)C2CC2)CC1 | -1.37% | 
17 | O=C(NC1CCCCC1)c1cc([N+](=O)[O-])ccc1N1CCOCC1 | -1.83% | 
18 | CNN/C(N=Cc1ccc([N+](=O)[O-])s1)=N\S(=O)(=O)c1cc(C)c(Cl)cc1SCc1ccccc1 | -0.609% | 
19 | CC/C(=C\c1ccc(Cl)cc1)c1ccncc1 | 8.16% | 
20 | Cc1ccc(S(=O)(=O)N2CCN(C(=O)Cn3c(=O)cnc4ccccc43)CC2)c(C)c1 | -0.758% | 
21 | COc1ccc(-c2csc(NC(=O)COC(=O)c3ccc(Br)o3)n2)cc1 | 0.665% | 
22 | CCC(=O)N1CCc2cc(Br)c(S(=O)(=O)NCCN3CCCCC3CC)cc21 (stereo not given) | 0.0266% | 
23 | CN(C)/N=C/c1cn(-c2ccccc2)nc1-c1cccnc1 | 0.925% | 
24 | CC(C)c1ccc(OCC(O)CN2CCN(c3ccccn3)CC2)cc1 (stereo not given) |  | 16.4 µM (active)
25 | CCc1ccc(CN(C)C(C)C(=O)Nc2ccc(S(=O)(=O)N3CCCC3)cc2)cc1 (stereo not given) | 19.4% | 
26 | Cc1cccc(NC(=O)c2cc([N+](=O)[O-])ccc2N2CCN(C)CC2)c1 | 7.05% | 
27 | COc1ccc(NS(=O)(=O)c2cccc(C(=O)NCCc3ccc(S(N)(=O)=O)cc3)c2)cc1 | -1.88% | 
28 | Cc1ccc(COC(=O)CN2C(=O)NC3(CCCC3)C2=O)cc1 | 0.31% | 
29 | Cc1nc2ccccc2c(=O)n1Cc1ccc([N+](=O)[O-])cc1 | 6.21% | 
30 | COc1ccc(CCC(=O)N2CCN(S(=O)(=O)c3ccc(OC)cc3)CC2)cc1 | -1.3% | 
